Results filed as inconclusive are left out. Values without a mark were called inactive. Calls follow the shape of the dose curve; as a rule, active = well fitted cell-killing curve with a large enough effect in the repeat runs; inconclusive = weak or mixed curves, or effect the other way; inactive = no such curve, though single readings can be large or run the other way.
assay: qHTS assay to identify small molecule antagonists of the retinoid-related orphan receptor gamma (ROR-gamma) signaling pathway - cell viability counter screen (AID 1159520); details: Tet-on RORgamma CHO cells viability, ATP luminescence, 16 h; series mostly up to 92.4 µM; activity, negative = cytotoxicity: at the top concentration; also: nearly all actives have a fitted effect of over 50% in size
From the text: U.S. Tox21 Program National Center for Advancing Translational Sciences [NCATS] NIH Chemical Genomics Center [NCGC] U.S. Environmental Protection Agency [EPA] National Institutes of Environmental Health Sciences [NIEHS] National Toxicology Program [NTP] U.S. Food and Drug Administration [FDA] Tox21 Assay Overview: Nuclear steroid hormone receptors are involved in many biological processes including inflammatory responses, cell proliferation, and apoptosis. Environmental factors or compounds disrupting these nuclear receptor pathways and gene expression may promote susceptibility to immunotoxicants and autoimmune diseases. One important group of these expression factors are the retinoid-related orphan receptors. To assess compounds that may interfere with the retinoid-related orphan receptor gamma (ROR-gamma) transcription factor, a cell-based luciferase assay was used. The CHO cell-based assay utilizes a TET-inducible ROR expression factor and ROR response element-LUC reporter gene. Reporter gene activity was induced using Doxycycline Hyclate and measured after 16 hr incubation. Tet-on ROR gamma CHO cells were used to screen against the Tox21 10K compound library for cytotoxicity by measuring the viability of the cells based on the quantitation of the ATP.
Tox21 Assay Protocol Summary: Tet-on ROR gamma CHO cells were dispensed at 1,000 cells in 4 uL of culture medium per well into white wall/solid bottom 1536-well plates using a Multidrop Combi (Thermo Scientific, Waltham, MA) dispenser. Following incubation at 37 C and 5% CO2 for 4 hr, 23 nL of compounds dissolved in DMSO, positive controls or DMSO only were transferred by a Pintool station (Kalypsys, San Diego, CA) and after 2 hr incubation at 37 C, one ul of 1 uM (final concentration) of Doxycycline Hyclate was added to all the wells by using a Flying Reagent Dispenser (FRD) (Aurora Discovery, San Diego, CA). After 16 hr incubation at 37 C and 5% CO2, 5 uL of CellTiter-Glo reagent (Promega Corporation, Madison, WI) was added to each assay plate using FRD. After 30 min incubation at room temperature, luminescence was quantified on a ViewLux plate reader (Perkin Elmer, Waltham, MA).
% is scaled to controls: 0 for no effect and ±100 for the full control effect.

Row | Compound | activity, negative = cytotoxicity
1 | CCOC(=O)CC(O)(CC(=O)OCC)C(=O)OCC | -10.9%
2 | CCCCCCCCCCCCCCCCCCCl | -1.61% [at 8.39 µM]
3 | NC(=O)c1ccccc1C(N)=O | 4.6%
4 | Cc1ccc(NC(=O)c2ccc(CN3CCN(C)CC3)cc2)cc1Nc1nccc(-c2cccnc2)n1 | 0.689% [at 42.5 µM]
5 | O=C(OCCOCCOCCOC(=O)c1ccccc1)c1ccccc1 | -8.42%
6 | C=CC(C)(O)CC/C=C(/C)CCC=C(C)C (stereo not given) | -0.0548%
7 | CCCC(=O)OCCC(C)C | 12.6%
8 | CC(=O)S[C@H](C(=O)N[C@H]1Cc2ccccc2[C@H]2CCC[C@@H](C(=O)O)N2C1=O)C(C)C | 1.28%
9 | O=Cc1ccc([N+](=O)[O-])cc1 | -1.43%
10 | CC(=O)Oc1cccc2c1C(=O)c1c(OC(C)=O)cc(C(=O)O)cc1C2=O | -4.73% [at 42.5 µM]
11 | COc1ccc(C(=O)c2ccc(C)cc2)c(O)c1 | -6.01%
12 | CCC(=O)O[C@]1(C(=O)COC)[C@@H](C)C[C@H]2[C@@H]3CCC4=CC(=O)C=C[C@]4(C)C3(F)[C@@H](O)C[C@@]21C (stereo not given in full) | 1.33% [at 42.5 µM]
13 | CCCCC(CC)COCCC#N (stereo not given) | -1.71%
14 | COC(=O)C(C)(C)C | 1.72%
15 | NC(=O)c1cc[n+](CC2=C(C(=O)[O-])N3C(=O)[C@@H](NC(=O)Cc4cccs4)[C@H]3SC2)cc1 | 2.32% [at 42.5 µM]
16 | CC(C)=CCCC(C)C=O (stereo not given) | 0.75%
17 | O=C(OCCCCCOC(=O)c1ccccc1)c1ccccc1 | 3.8%
18 | COc1ccc(/C(C)=C/C(=O)O)c(OC)c1 | 5.76% [at 42.5 µM]
19 | CC(=O)Nc1ccccc1O | -7.79%
20 | CCCCCCCCCCCCSC#N | 1.21%

Row | Compound | activity, negative = cytotoxicity
21 | O=C(O)c1ccccc1-n1cc(C(=O)O)c(=O)c2cc(Nc3c(F)cc(F)cc3Cl)c(Cl)cc21 | 4.97%
22 | Clc1cc(Cl)c2c(c1)N=C1CCCCCN1C2 | 3.62% [at 42.5 µM]
23 | CCCC1CCOC(C)S1 (stereo not given) | 4.71%
24 | CC(C)(C)c1cc(C=O)cc(C(C)(C)C)c1O | 2.59% [at 42.5 µM]
25 | CCCCCCCCCCCCN1CCOCC1 | 1.13%
26 | Oc1ccc(Oc2ccccc2)cc1 | 1.99%
27 | O=C(O)c1ccc2c(c1)nc(C(=O)NC1CCN(C3CC3)CC1)n2Cc1cc(-c2ccc(Cl)s2)on1 | -12.3% [at 19 µM]
28 | C=Cc1ccc(C=C)cc1 | 1.46%
29 | O=[N+]([O-])c1ccc(Cl)cc1Cl | 1.39%
30 | C[Si](C)(C)O[Si](C)(C)O[Si](C)(C)C | 1.22%
31 | CCCCCCCCOCCCN | 5.73%
32 | NC(=O)c1ccccc1 | 5.67%
33 | CCC(=O)O[C@@H]1C[C@H]2CC[C@]1(C)C2(C)C | 1.31%
34 | CCCCCCCCCCCCCCCCN | -4.03% [at 42.5 µM]
35 | CC(C)(C)N | 1.71%
36 | Cc1cc(SC2=C(O)C[C@@](CCc3ccc(N)cc3)(C(C)C)OC2=O)c(C(C)(C)C)cc1CO | 3.31%
37 | CC(C)CCCCCOC(=O)CS | 5.51%
38 | C=CC(O)CCCCC (stereo not given) | 6.12%
39 | Cc1c(N=C=O)cccc1N=C=O | 1.71%
40 | CCC(CC)C(=O)O | 2.91%
